Inconclusive results are not listed. The source made the active and inactive calls. The call rests on the fitted dose curve; in most records, active means well fitted inhibition curve with a large enough effect; inconclusive means small, poorly fitted or top-dose-only effect; inactive means no such curve, though single readings can be large or run the other way.

Sequence of Luciferin 4-monooxygenase (Photinus pyralis) (P08659 whole entry, looked up): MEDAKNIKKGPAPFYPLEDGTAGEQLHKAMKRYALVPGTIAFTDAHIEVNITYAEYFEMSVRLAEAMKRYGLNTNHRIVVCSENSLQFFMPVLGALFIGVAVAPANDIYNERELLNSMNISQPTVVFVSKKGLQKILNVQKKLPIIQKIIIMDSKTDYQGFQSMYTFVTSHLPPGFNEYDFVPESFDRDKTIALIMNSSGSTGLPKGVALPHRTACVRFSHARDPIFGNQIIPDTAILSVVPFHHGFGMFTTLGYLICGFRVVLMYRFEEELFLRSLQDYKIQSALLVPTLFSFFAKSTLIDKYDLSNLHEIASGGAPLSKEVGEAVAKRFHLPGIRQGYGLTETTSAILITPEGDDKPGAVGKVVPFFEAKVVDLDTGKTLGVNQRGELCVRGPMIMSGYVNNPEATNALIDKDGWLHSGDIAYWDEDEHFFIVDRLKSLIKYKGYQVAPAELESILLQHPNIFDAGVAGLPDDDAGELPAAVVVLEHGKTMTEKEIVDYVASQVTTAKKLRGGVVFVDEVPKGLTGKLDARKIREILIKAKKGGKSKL

The target in the assay is Luciferin 4-monooxygenase (Photinus pyralis) (UniProt P08659). Briefly: FLuc inhibitory activity for the follow-up compounds in a biochemical assay with Km concentrations of substrate. The following applies: purified FLuc, Km substrates, luminescence; series mostly up to 57.5 µM. An excerpt:
NCGC Assay Overview: Firefly (Photinus pyralis) luciferase is one of the most commonly used transcriptional reporters. It is considered one of the more dynamically responsive reporters - that is, responsive to changes in reporter transcription - as it requires no post-translational modifications and is enzymatically active directly after protein synthesis (Wood, 1998). With no endogenous expression in mammalian cells and without the requirement of external excitation, it offers very little background signal, thus generally providing excellent signal to background for most assays. Previous profiling work to determine the prevalence of compounds that affect FLuc enzymatic activity (PubChem AID 411) identified that ~3% of the MLSMR library (then at ~72K) inhibited FLuc. […] Of the compounds identified in this profile that inhibited FLuc, 151 compounds were selected for further analysis, in an effort to better understand their mode of inhibiting FLuc. The assay described here confirms the FLuc inhibitory activity of the 151 compounds.
NCGC Assay Protocol Summary: Reagents: 50mM Tris acetate, pH 7.5; 10mM Mg acetate; 10uM D-luciferin (Sigma #L9504); 10uM ATP; 0.01% Tween-20; 0.05% BSA; 10nM P. pyralis luciferase (Sigma #L9506) Control compounds used were two known firefly luciferase inhibitors (3-(5-(3-chlorophenyl)-1,2,4-oxadiazol-3-yl)benzoic acid and 5-(2-fluorophenyl)-3-phenyl-1,2,4-oxadiazole), and DMSO. Three microliters containing firefly luciferase substrates in buffer (final concentrations: 50mM Tris acetate, pH 7.5, 10mM Mg acetate, 0.01% Tween-20, 0.05% BSA, 10uM D-luciferin, and 10uM ATP) are dispensed into each well of a Greiner white, solid-bottom 1536-well format plate using a flying reagent dispenser (FRD). These assay plates were then treated with 23nL of compound or DMSO using a Kalypsys pin tool, which allows for delivery of a 12-point intraplate titration of each compound to the assay plate (quantitative HTS), with a final compound concentrations ranging from approximately ~60uM to 0.3nM. One microliter of firefly luciferase in 500mM Tris-acetate buffer was then delivered by FRD to each well for a final enzyme concentration of 10nM. Luciferase activity was then measured using a ViewLux CCD imager (PerkinElmer), with an average exposure time of 2-30 seconds (2X binning, medium/high gain).
As to `O=C(O)c1cccc(NC(=O)c2cccc(S(=O)(=O)N3CCc4ccccc43)c2)c1`, the Potency was 23100 nM (active).

Turning to `COc1ccc2nc(NC(=O)c3cnccn3)sc2c1`, the Potency is 2910 nM (active).

With `Cc1c(C)c2ccc(OCC(=O)Nc3ccccn3)c(C)c2oc1=O`, the Potency is 11.6 nM (active).

As to `Cc1ccc(S(=O)(=O)N2CCOCC2)cc1C(=O)Nc1ccccc1C(=O)O`, the Potency entry was “inactive”.

With `Oc1ccc(-c2nc3ccccc3s2)c(O)c1`, the Potency was 6510 nM (active).

For `Cc1cccc(C(=O)Nc2ccccc2C(=O)Nc2ccc(C(=O)O)cc2)c1`, the Potency is 11600 nM (active).

Regarding `O=C(O)c1ccc(NC(=O)c2ccccc2NC(=O)c2cccc(Br)c2)cc1`, the Potency was 14600 nM (active).

As to `O=C(Nc1c(Cl)cc(Cl)cc1-c1nc2ccccc2s1)c1ccc(Br)o1`, the Potency result is “inactive”.

For the molecule `Cc1c(NC(=O)c2cc(-n3cnnc3)ccc2Cl)cccc1-c1nc2ccccc2s1`, the Potency was 580 nM (active).

Consider `Nc1cccc(-c2nc3ccc(N)cc3s2)c1`, for which the Potency was 366 nM (active).

For the molecule `Cn1c(N/N=C/c2cc3ccccc3nc2Cl)nc2ccccc21`, the Potency was 58 nM (active).

`Cc1ccc(NS(=O)(=O)c2ccc(Cl)c(C(=O)Nc3cccc(C(=O)O)c3)c2)cc1`: the Potency entry was “inactive”.

Consider `COc1ccc(C(=O)Nc2ccccc2C(=O)Nc2ccccc2C(=O)O)cc1`, for which the Potency was 580 nM (active).

For the molecule `Cc1ccc(C(=O)Nc2cccc(C(=O)O)c2)cc1S(=O)(=O)N1CCOCC1`, the Potency was 291 nM (active).

Turning to `Cc1ccc(C(=O)Nc2cccc(C(=O)O)c2)cc1`, the Potency was 32.6 nM (active).

As for `COc1ccc2nc(NC(=O)c3ccc([N+](=O)[O-])o3)sc2c1`, the Potency was 3660 nM (active).

With `COc1c(C)cccc1C(=O)Nc1ccc(-c2nc3ccccc3s2)c(Cl)c1`, the Potency entry is “inactive”.

Turning to `Cc1ccc(C(=O)Nc2cccc(C(=O)O)c2)cc1S(=O)(=O)N1CCCCC1`, the Potency was 65.1 nM (active).

Regarding `COc1ccc(-c2nc3ccccc3s2)cc1NC(=O)c1ccc(F)cc1`, the Potency entry is “inactive”.

For the molecule `COc1cc(OC)cc(C(=O)Nc2ccccc2-c2nc3ccccc3s2)c1`, the Potency entry was “inactive”.

As to `COc1cccc(-c2nc3ccccc3s2)c1`, the Potency is 1300 nM (active).

`O=C(Nc1cccc(-c2nc3ccccc3s2)c1)C1=COCCO1`: the Potency is 18300 nM (active).

As for `Nc1ccccc1-c1nc2ccccc2s1`, the Potency was 8190 nM (active).

Regarding `O=C(O)c1cccc(NC(=O)c2ccc(Cl)c(S(=O)(=O)N3CCCCCC3)c2)c1`, the Potency was 58 nM (active).

Consider `O=C(Nc1ccc(Cl)cc1-c1nc2ccccc2s1)c1ccco1`, for which the Potency entry was “inactive”.

In the case of `COc1cc(OC)cc(C(=O)Nc2ccc(-c3nc4ccccc4s3)c(C)c2)c1`, the Potency result was “inactive”.

Regarding `COc1ccc(C(=O)Nc2ccccc2-c2nc3ccccc3s2)c(OC)c1`, the Potency result is “inactive”.

For `COc1cccc(OC)c1C(=O)Nc1cccc(C(=O)Nc2cccc(C(=O)O)c2)c1`, the Potency was 5800 nM (active).

Turning to `O=C(Nc1ccccc1-c1nc2ccccc2s1)c1cccnc1`, the Potency result was “inactive”.

For `CC(C)(C)C(=O)Nc1ccc(-c2nc3ccccc3s2)cc1`, the Potency is 11.6 nM (active).

In the case of `O=C(O)c1cccc(NC(=O)c2ccccc2NC(=O)c2ccccc2F)c1`, the Potency is 18300 nM (active).

On to `O=C(Cc1ccccc1)Nc1ccc(C(=O)Nc2ccccc2C(=O)O)cc1`, for which the Potency was 20600 nM (active).

`Cc1ccc(S(=O)(=O)N2CCN(C(=O)c3ccccc3-c3nc4ccccc4s3)CC2)c(C)c1`: the Potency result was “inactive”.

For the molecule `O=C(Nc1ccccc1C(=O)O)c1cccc(S(=O)(=O)Nc2ccc(Br)cc2)c1`, the Potency result is “inactive”.

As for `CCOC(=O)N1CCN(CC(=O)Nc2nc3ccc(OC)cc3s2)CC1`, the Potency entry is “inactive”.

On to `O=C(O)c1cccc(NC(=O)c2cccc(NC(=O)C3CCCO3)c2)c1` (stereo not given), for which the Potency is 919 nM (active).

For the molecule `COc1ccc(Br)cc1C(=O)Nc1ccc(C(=O)O)cc1`, the Potency result was “inactive”.

In the case of `COc1ccc2nc(NC(=O)CCc3ccc(OC)c(OC)c3)sc2c1`, the Potency entry is “inactive”.

Take `Cc1ccccc1C(=O)Nc1cccc(C(=O)Nc2ccccc2C(=O)O)c1`: the Potency was 32600 nM (active).

For `Cc1ccc2sc(-c3ccc(N)cc3)nc2c1`, the Potency is 183 nM (active).

The values above are taken from PubChem BioAssay AID602357 (National Center for Advancing Translational Sciences (NCATS), 2012).
